Bioassay records as filed in PubChem.
DT40 TDP1 no CPT – qHTS for Inhibitors of human tyrosyl-DNA phosphodiesterase 1 (TDP1): qHTS in cells in absence of CPT. 420,000 compounds, 15% hits. DT40 Tdp1-/- hTDP1 cells, no CPT, ATP luminescence, 48 h. Potency, µM (highest dose often 46.2 µM), for the others: at the top dose activity change, negative = growth inhibition, actives largely listed as inhibitors; further: potency means the concentration at half of the fitted maximal effect; on the % scale 0 is the no-effect control and ±100 the full control effect; nearly all actives have a fitted effect of over 55% in size
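Readout: luminescence from CellTiter-Glo after 30 min in the dark at RT. Cells: DT40 Tdp1-/- with stable hTDP1, 400/well. Exposure: compounds alone, ≥48 hr, 37 °C.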
TDP1 inh – inhibitors of human tyrosyl-DNA phosphodiesterase TDP1; AID 485290; Q9NUW8; recombinant TDP1, AlphaScreen DNA substrate cleavage; Potency, µM (series often up to 130 µM), without a hit: at the top dose activity change, negative = inhibition, most hits filed as inhibitors; 350,000 compounds, 0.28% hits; further: potency means the concentration at half of the fitted maximal effect; on the % scale 0 is the no-effect control and ±100 the full control effect; nearly all actives have a fitted effect of over 40% in size
Target sequence (Q9NUW8 whole entry, looked up): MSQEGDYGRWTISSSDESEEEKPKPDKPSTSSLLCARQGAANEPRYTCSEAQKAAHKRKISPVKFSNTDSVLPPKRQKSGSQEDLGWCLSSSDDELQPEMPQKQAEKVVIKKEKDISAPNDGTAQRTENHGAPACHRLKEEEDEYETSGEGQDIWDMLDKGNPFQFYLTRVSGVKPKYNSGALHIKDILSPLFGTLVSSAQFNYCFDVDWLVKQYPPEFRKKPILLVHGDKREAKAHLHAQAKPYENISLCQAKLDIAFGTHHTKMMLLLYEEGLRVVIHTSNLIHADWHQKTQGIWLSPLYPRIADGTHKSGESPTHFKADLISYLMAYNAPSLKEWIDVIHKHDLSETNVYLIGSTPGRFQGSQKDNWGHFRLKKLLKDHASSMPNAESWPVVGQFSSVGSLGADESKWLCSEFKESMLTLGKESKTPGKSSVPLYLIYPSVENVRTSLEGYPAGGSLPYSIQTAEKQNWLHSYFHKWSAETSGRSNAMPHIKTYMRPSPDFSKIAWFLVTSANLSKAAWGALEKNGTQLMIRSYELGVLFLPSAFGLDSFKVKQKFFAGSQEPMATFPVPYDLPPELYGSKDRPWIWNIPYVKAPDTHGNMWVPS
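Compounds were preincubated with Tdp1 (1 nM final) for 15 min at room temperature before substrate (15 nM final) started a 5 min reaction; beads (10 ug/ml final) were then added for 10 min before AlphaScreen detection.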
HepG2 viability – HepG2 cytotoxicity, counter-screen for TGF-b inhibitors | AID 588856 | Potency, µM (titrated, usually from 46.1 µM), inactives show at the top dose activity change, negative = cytotoxicity, actives largely listed as cytotoxic | 410,000 compounds, 0.76% hits | HepG2 CAGA-GFP viability, ATP luminescence, 18 h; further: potency means the concentration at half of the fitted maximal effect
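HepG2 CAGA-GFP cells (1000/well, DMEM with 1% FBS) received compound, then TGF-beta at 500 pg/mL final, and were incubated 18 hours at 37 degrees C. Viability was read by CellTiter-Glo luminescence. Media-only wells were set as complete cell-killing and DMSO as no toxicity.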
IL1B secr inh – blocks inflammasome-driven IL-1 beta release. 360,000 compounds, 4.7% hits. activity change, % at 57.5 µM. THP-1 LPS/ATP IL-1B secretion, AlphaLISA, 16 h; active compounds read low; in the data active means activity change below about -50%; inconclusive means mostly about -30% to -49%; further: on the % scale 0 is the no-effect control and ±100 the full control effect
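Secreted IL-1B measured by AlphaLISA bead assay after 16 h compound exposure of THP-1 cells; compounds (final up to 57.5 uM) added 1 h before LPS (250 ng/mL) and ATP (1.25 mM) stimulation; lower signal means less secretion.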
DT40 TDP1 CPT – DT40-hTDP1 cell growth loss with CPT | 420,000 compounds, 12% hits | chicken DT40 Tdp1-/-;hTDP1 cells + 20 nM CPT, ATP luminescence, 48 h | Potency, µM (top dose mostly 46.2 µM), inactives show top-dose activity change, negative = growth inhibition, most hits filed as inhibitors; further: potency means the concentration at half of the fitted maximal effect; on the % scale 0 is the no-effect control and ±100 the full control effect; nearly all actives have a fitted effect of over 55% in size
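Chicken DT40 Tdp1-/- cells stably complemented with human TDP1 were seeded at 400 cells/well in medium containing 20 nM camptothecin, exposed to pin-transferred compounds, and grown at 37 °C for at least 48 hr. Viability was read as ATP luminescence.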
TGFb inhibitor – blocks TGF-b signaling; HepG2 CAGA-GFP TGF-b/SMAD3 reporter, GFP fluorescence, 18 h; TGF-beta stimulated, 500 pg/mL final; Potency, µM (top dose mostly 46.1 µM), for the others: top-dose activity, negative = inhibition, usual class: inhibitors; 410,000 compounds, 1.2% hits; AID 588855; further: potency means the concentration at half of the fitted maximal effect; on the % scale 0 is the no-effect control and ±100 the full control effect; nearly all actives have a fitted effect of over 65% in size
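Cell-based qHTS in HEPG2 carrying a CAGA-GFP Smad reporter; compounds added before 500 pg/mL final TGF-beta, 18 h incubation at 37 degrees C, GFP fluorescence quantified per cell by imaging cytometry.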
Active calls of the source: *; ? = inconclusive; · = no result given; ! = not active in a repeat; [ ] = remark or other dose. Most compounds without a hit are left out; they make up all but 18% or so of the library. Unless noted, the call rests on the fitted dose curve; in most records, active means well fitted curve in the direction sought with a large enough effect; inconclusive means small, poorly fitted or top-dose-only effect, or another doubt; inactive means no such curve, though single readings can be large; an effect the other way counts as inactive or inconclusive.

SMILES	DT40 TDP1 no CPT	TDP1 inh	HepG2 viability	IL1B secr inh	DT40 TDP1 CPT	TGFb inhibitor
c1cc(CN2CCCNCCNCCCNCC2)ccc1CN1CCCNCCNCCCNCC1	·	20.7%	·	·	·	·
Cc1ccn2c(NC3CCCCC3)c(C(C)C)nc2c1	-14.1%	-2.2%	-34.7%	-2.2	-21.5%	?
Cc1ccc(C(C)(O)CS(=O)(=O)Cc2ccccc2)cc1 (stereo not given)	-10.8%	·	-19.7%	-2.9	10.7%	-3.3%
COc1cccc(Cn2c(=O)cnc3cnc(OC)nc32)c1	-15.4%	·	·	·	6.0%	·
CCOC(=O)c1c(CN2CCN(CC#N)CC2)n(C)c2cc(Br)c(OC)cc12	?	·	-7.1%	-62.9*	?	0.0%
Cc1ccccc1Cn1c2ccccc2c2cnn(CC(=O)NCCc3ccccc3)c(=O)c21	?	-2.5%	0.9%	·	16.4µM*	-18.7%
COc1cccc(/C=N/NC(=O)c2ccc(N3CCCC3=O)cc2)c1	23.1µM*	·	-17.9%	-28.7	?	-0.4%
O=C1c2[nH]nc(-c3ccccc3O)c2C(c2cccc(Cl)c2)N1CC1CCCO1 (stereo not given)	18.4µM*	8.0%	-34.7%	-9.5	?	?
Cc1ccc(/C=C/C(=O)N2CCc3ccccc32)o1	13µM*	?	-11.4%	-80.8*	6.51µM*	-18.7%
COc1ccc(OC)c(NC(=O)CSc2nc3n[nH]c(C)c3c(=N)n2-c2cccc(Cl)c2C)c1	16.4µM*	5.4%	-14.8%	-28.1	?	?
N#C/C(=C\Nc1ccc2c(c1)OCCO2)c1nc2ccccc2[nH]1	20.6µM*	-2.2%	-15.6%	-24.5	?	?
CCOc1ccccc1NC(=O)CN(c1ccc(OC)cc1OC)S(=O)(=O)c1ccccc1[N+](=O)[O-]	?	1.2%	31.5%	-5.9	-21.6%	16.4%
COc1ccc2c(C=O)c[nH]c2c1	-25.9%	-1.2%	11.5%	32.9	9.7%	20.9%
CS(=O)(=O)NCc1ccccc1Br	-16.0%	-0.1%	11.8%	·	-10.9%	?
O=Nc1c(O)[nH]c2c(F)cccc12	-1.7%	1.3%	4.1%	3.7	0.9%	-13.6%
COc1ccc(-c2cc(C(F)(F)F)nc(SCC(=O)NCCc3ccc(OC)c(OC)c3)n2)cc1	20.6µM*	-4.2%	-9.1%	·	20.6µM*	-4.4%
N#Cc1ccc(C=NN2CCCCCC2)cc1	?	·	-8.9%	?	-29.1%	-11.4%
O=C(COC(=O)CCN=C1NS(=O)(=O)c2ccccc21)NNC(=O)c1ccc(Cl)cc1	-5.8%	-0.2%	-11.2%	-4.9	4.1%	-0.2%
Cc1ccc(C)c(NC(=O)CN(C)C(=O)[C@@H](NC(=O)c2ccc(C(C)(C)C)cc2)C(C)C)c1	18.4µM*	-0.6%	-85.2%	-21.0	23.1µM*	?
Cc1ccc(NC(=O)Nc2cccs2)c(C)c1	?	3.9%	-12.6%	·	14.6µM*	-12.5%
COc1ccc(OC)c(NC(=O)c2cc(S(=O)(=O)NCCc3ccc(Cl)cc3)ccc2F)c1	?	5.2%	3.6%	·	?	?
CCC1CCCCN1C(=O)c1sc(-n2nc(C)c(Cc3ccccc3)c2C)nc1C (stereo not given)	?	1.6%	-0.5%	·	-27.2%	-26.3%
C[C@@H]1CN([C@H](C)CO)C(=O)CCCn2nncc2CO[C@H]1CN(C)C(=O)c1ccncc1	-1.4%	·	-11.3%	107.7	-6.5%	-1.0%
Cc1cc(C(=O)NCCC(c2ccccc2)c2ccccc2)c(C)o1	?	7.5%	-16.5%	-11.2	18.4µM*	-5.0%
COc1ccc2c(CNCc3cccs3)c(C(=O)O)n(Cc3ccc(F)cc3Cl)c2c1	1.46µM*	5.1%	-60.9%	·	7.31µM*	?
SMILES	DT40 TDP1 no CPT	TDP1 inh	HepG2 viability	IL1B secr inh	DT40 TDP1 CPT	TGFb inhibitor
CCOc1ccc(NC(=O)CN(c2ccccc2OCC)S(=O)(=O)c2ccccc2)cc1	18.4µM*	1.9%[2.28 µM]	1.6%	·	?	12.1%
CSc1ccc(CN2CCC2(C)C(=O)Nc2cccc(Oc3ccccc3)c2)cc1 (stereo not given)	14.6µM*	·	-95.1%	15.0	18.4µM*	1.3%
CC1=C(C(=O)N2CCCC(N3CCN(c4cccc(C(F)(F)F)c4)CC3)C2)OCCO1 (stereo not given)	?	2.0%	-13.5%	1.0	?	-22.0%
CCCCC[C@H](O)C=C[C@H]1[C@H](O)CC(=O)[C@H]1CCCCCCC(=O)O	?	10.7%	·	·	?	·
CCCCN(CC)CCCNC(=O)c1sc2nc(C)cc(C)c2c1-n1cccc1	18.4µM*	5.7%	4.1%	·	?	-0.6%
COc1cc(NC(=O)NC(C)c2c(-n3cccc3)sc3c2CCCC3)cc(OC)c1OC (stereo not given)	?	2.9%	-30.6%	·	?	?
COc1cccc(/C=C2/CN(C)CC3=C2OC(N)=C(C#N)C3c2cccc(OC)c2)c1 (stereo not given)	16.4µM*	10.0%	-11.0%	?	18.4µM*	0.3%
Nc1nonc1-n1nnc(C(=O)N/N=C/c2cccnc2)c1CSc1ccccc1	-2.9%	1.6%	-16.7%	-3.9	2.7%	8.4%
O=C(CSc1nnc(C2CCCCC2)n1Cc1ccccc1)NCc1ccco1	16.4µM*	1.0%	-16.6%	-19.6	16.4µM*	-16.3%
COc1ccc(Cl)cc1C(=O)Nn1c(-c2cccs2)nc2ccccc2c1=O	?	5.6%	-0.5%	?	10.3µM*	-0.3%
CCNc1cccc(S(=O)(=O)N2CCCN(S(=O)(=O)c3ccc4c(c3)OCCO4)CC2)c1	·	0.9%	·	·	·	·
CCc1nnc(NC(=O)CSc2nnc(C3CC3)n2C)s1	-16.2%	1.3%	-5.4%	4.8	-0.4%	-18.2%
C=CCNC(=O)/C(C#N)=C/c1c(N2CCN(c3ccccc3)CC2)nc2c(C)cccn2c1=O	?	·	-20.9%	55.4	5.9%	6.1%
COC(=O)[C@@H]1CCCN1Cc1ccc2c(c1)CN(Cc1ccccc1F)CCO2	-11.7%	·	·	·	-5.8%[9.04 µM]	·
O=C(Nc1nnc(-c2ccco2)o1)c1ccc(N2C(=O)CCC2=O)cc1	-2.6%	0.0%	5.1%	3.4	3.1%	?
Cc1nc2ncnn2c(N2CCC(C(=O)NC3CCCC3)CC2)c1Cc1ccccc1	-30.0%	9.1%	-12.0%	-18.2	-29.1%	-2.0%
